In all, about 53,000 sequences went through this assay and about 3,700 (7%) were called active. This excerpt belongs to a sample that is enriched for actives. A number with no mark means an inactive call.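 Rule for the calls: active = gene knockdowns whose robust z-score for IL-1 alpha signal is at least 2 or at most -2, so actives lie on both sides; inactive = the rest.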
Assay: Components of the Cytosolic LPS Sensing Pathway: Gene Identification via Genome-wide siRNA Screen;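 note: robust z of the log signal after scaling to non-targeting control siRNA wells of the plate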
Details: RAW264.7 macrophages, IL-1a HTRF, actives lie on both sides, screened at 100 nM (by protocol), cells primed 5 h with Pam3CSK4 first
Outline: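 Knockdown: 100 nM siRNA, 48h, RAW264.7. Stimulation: Pam3CSK4 5 h, then LipidA via TransIT-TKO 24 h. Output: supernatant IL-1a HTRF, negative-control-normalized, log robust z-score; viability by CellTiter-Glo.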

Question: Which z-score does the source give for GGAUCAACUGGUGACACAGTT against Preb here?
Answer: -0.00996

Question: For CCAUUCCUACAGCAUGCGUTT against Slc27a1, which z-score is on record?
Answer: 0.523

Question: For GGCUGCAUCUAUAACAUAATT against Olfr611, which z-score is on record?
Answer: -0.767

Question: For GCUUUAUGAGUUCACGGAGTT against Prkab2, which z-score is on record?
Answer: 1.02

Question: With GGCCAAUUUCUUCACUUCUTT against Ints11 as the sequence, how does the z-score read?
Answer: -0.809

Question: With GGUGGAUUUUAAGUUUCCUTT against Aurkc as the sequence, how does the z-score read?
Answer: 3.43 (active)

Question: Which z-score does the source give for CCUACUGGAAAAGAUAAUUTT against Stfa1 here?
Answer: 1.82

Question: Which z-score does the source give for GCCACGGGUAUAUCUAUAGTT against Tigd4 here?
Answer: -0.296

Question: With CCAUCUUGGGUUCUGGUCATT against Zc3h4 as the sequence, how does the z-score read?
Answer: -0.204

Question: With GGACAGUUUACUCCAGAUATT against Foxc1 as the sequence, how does the z-score read?
Answer: 2.84 (active)

Question: With GGACGAUUUAAGGAUUUUUTT against Dcun1d1 as the sequence, how does the z-score read?
Answer: -2.4 (active)

Question: Which z-score does the source give for GGAUUUUGAUCUAAUGAGATT against Zfp354c here?
Answer: 0.366

Question: With GCUCAUCGUGUUCGCUAUATT against Tuft1 as the sequence, how does the z-score read?
Answer: -0.235

Question: Which z-score does the source give for GGAUUUCGGCUUUUUGAACTT against Bcas1 here?
Answer: 0.531

Question: Which z-score does the source give for GAGACAAUUGUAACAUUCUTT against Olfr176 here?
Answer: 1.2

Question: For CCUGGAGGAGUAUUUACACTT against H2-Ob, which z-score is on record?
Answer: -1.17

Question: For GCCUUUUAAUAGAUGUCAUTT against Vta1, which z-score is on record?
Answer: -0.201

Question: With CCCACAGUACAUUCUAAAATT against Arsb as the sequence, how does the z-score read?
Answer: 0.776

Question: For UGCCCAAGACUCAGAAGUCTT against Igf1, which z-score is on record?
Answer: 0.0658

Question: For GGUCUGCUGUUGAUCGUUCTT against Sct, which z-score is on record?
Answer: 1.72

Question: For GGAGUUCAGCAACCUGUUGTT against Tmem97, which z-score is on record?
Answer: -2.08 (active)

Question: Which z-score does the source give for GGUGAUGAAAAAGGACAGCTT against Oit1 here?
Answer: 0.0982

Question: With GGAAUGUGCCUAAGUUUGGTT against Ufc1 as the sequence, how does the z-score read?
Answer: 1.08

Question: For GUUCCCGUUCUACGAGAAGTT against Foxl2, which z-score is on record?
Answer: 1.22

Question: Which z-score does the source give for GGAAGAGGCCAGCUAUAACTT against Dcaf1 here?
Answer: -2.51 (active)

Question: For GGUAUUUUGAUGUUGGACUTT against Hhat, which z-score is on record?
Answer: 0.989

Question: For GGUGAAGCAUCAGUGACAATT against Ubxn4, which z-score is on record?
Answer: 0.734

Question: With GCUUGGAUUGAGCUUUACATT against Pid1 as the sequence, how does the z-score read?
Answer: 3.53 (active)

Question: For GGAUGAACCAAACCAAUAATT against Mgat4d, which z-score is on record?
Answer: 2.24 (active)

Question: With GGACCAAGGCUUGGAUCUUTT against Magea6 as the sequence, how does the z-score read?
Answer: 0.527

Question: Which z-score does the source give for GGGCUGAUCUUUUUAACUGTT against Tpm3 here?
Answer: -0.581

Question: With CGGGAAAUUUCUAUUGGACTT against Akr1c12 as the sequence, how does the z-score read?
Answer: 0.312

Question: Which z-score does the source give for GGAAGAAAUACUACAGCCATT against Ptpn12 here?
Answer: -0.733

Question: For CGCCUUAUAAUAUACCUAUTT against Clmp, which z-score is on record?
Answer: 1.12

Question: Which z-score does the source give for GGACAAAACCAUCUCCUUCTT against Olfr17 here?
Answer: 0.324

Question: With GGAAACUUCAGACUAGUCATT against Eif2s3y as the sequence, how does the z-score read?
Answer: -0.0291

Question: With GGAAAAGGAAACCCAGAGCTT against Tdg as the sequence, how does the z-score read?
Answer: -2.4 (active)

Question: For GGUGAAAAGAUGCAGGUGATT against Atp1a3, which z-score is on record?
Answer: -1.1

Question: For GGAGAAGACUUGUAACAAATT against Hacd4, which z-score is on record?
Answer: 5.28 (active)

Question: Which z-score does the source give for GGUCAUCAGAAGAAUCAAGTT against Arr3 here?
Answer: 2.13 (active)

Question: For GGAGAAAACUUAGAUUACCTT against Ppil4, which z-score is on record?
Answer: 2.15 (active)

Question: With GCAUCUCAGCUCUGAUUUATT against Fgfbp3 as the sequence, how does the z-score read?
Answer: 0.758

Question: Which z-score does the source give for CCCUUUCGGGCAAUGGACUTT against Olfr986 here?
Answer: -0.0157

Question: With GGCCCUAGAUAUUGAUUUUTT against Rbp2 as the sequence, how does the z-score read?
Answer: -0.338

Question: For GGUGGAGGUCUGGUUUAAGTT against Gsc, which z-score is on record?
Answer: -0.4

Question: Which z-score does the source give for CCACCAUUUACUGAGUUUATT against Scn2b here?
Answer: -0.324

Question: Which z-score does the source give for GGGACACUGUGUCCCUUCUTT against Tmem189 here?
Answer: -0.0937

Question: With CCCAUUUCACUUCAGUUUGTT against Osbp2 as the sequence, how does the z-score read?
Answer: -0.253

Question: With “GGUUUAACUGUAGCAUAAGTT against Pde12” as the sequence, how does the z-score read?
Answer: -0.0106

Question: With GCAGAAGUAUUACUGGAUGTT against Olfr572 as the sequence, how does the z-score read?
Answer: 0.841

Question: With GGAGCGAGAAGCUUUAGAATT against Ubxn1 as the sequence, how does the z-score read?
Answer: 0.61

Question: Which z-score does the source give for CCAGAAAAAAGAUUGUACATT against Hesx1 here?
Answer: -0.43

Question: With CCUCCAGAUAACAAAUGCATT against Dlx3 as the sequence, how does the z-score read?
Answer: 0.335

Question: With CCUGUAACCUUGCUUAAUGTT against Hoxc6 as the sequence, how does the z-score read?
Answer: 0.0208

Question: With GCUCCUCUCCAAGGUCAUUTT against Olfr96 as the sequence, how does the z-score read?
Answer: 0.652

Question: Which z-score does the source give for GGCAGUUUCUGUGCUAUACTT against Olfr984 here?
Answer: -2.49 (active)

Question: Which z-score does the source give for CCGACCAGAAGCUUUAAAGTT against Msrb1 here?
Answer: 1.05

Question: Which z-score does the source give for GGCAGGCAGAAGGCUUUUUTT against Olfr228 here?
Answer: 1.07

Question: With GGAAUGAAGUCUGUCUUCGTT against Zdhhc7 as the sequence, how does the z-score read?
Answer: 0.648

Question: Which z-score does the source give for CGCUUCAUGACUUCUGAAUTT against Ppp1r32 here?
Answer: 0.0722

Question: For GGUGGACUCAUUCUAAUACTT against Nudt1, which z-score is on record?
Answer: -1.06

Question: With CCAAGGACUCUCAUCUGUUTT against Zfp474 as the sequence, how does the z-score read?
Answer: -0.712

Question: With GGUCUGUGGAUUUAAACUUTT against Sestd1 as the sequence, how does the z-score read?
Answer: 0.931

Question: For CCCUCACAAUGAUCGAUUUTT against Tkt, which z-score is on record?
Answer: -0.885

Question: With GGCUGAUGGAAAUCCUUAATT against Ctif as the sequence, how does the z-score read?
Answer: 0.0158

Question: For GGUACAUCUUAGAGGCCAATT against Epo, which z-score is on record?
Answer: 2.66 (active)

Question: Which z-score does the source give for GGCUCUGCUAUUUCUCCUGTT against Olfr17 here?
Answer: -1.16

Question: With GCUUUCAUAGCUGGAAACCTT against Olfr173 as the sequence, how does the z-score read?
Answer: 0.452

Question: Which z-score does the source give for CCCGUUCGUGCAUGAGUUATT against Lpcat4 here?
Answer: 0.532

Source: PubChem BioAssay AID1508600 (Functional Genomics Laboratory (NCATS/FGL), 2020)
